# The whole screen tested about 13,000 compounds, of which about 3,200 (25%) showed an effect of 50% or more. The list shows a part of the results.
# System: P. falciparum stage V gametocytes
# Parameters: BacTiter-Glo ATP luminescence viability of purified stage V gametocytes in 384-well plates, per cent inhibition versus DMSO
# Conditions: 48 h, 5 µM; inhibitor
row,SMILES,% Inhibition
1,O=C(NCCCN1CCCC1=O)c1cnc(N2CCC(Oc3ccccc3)CC2)c(Cl)c1 [TCMDC-134054],50.82%
2,CCCCCCCC1CCN(C[C@H](O)c2ccnc3ccc(OC)cc23)CC1 [TCMDC-139640],6.722%
3,CC(C)(C)c1cc(C(=O)N2CCN(c3ncccc3C(F)(F)F)CC2)n(Cc2ccccc2)n1 [TCMDC-134142],2.354%
4,CC(C)(C)NCc1cc(Nc2ccnc3cc(Cl)ccc23)ccc1F [TCMDC-135909],-17.74%
5,Cc1nc(-c2cccc(NC(C)C(=O)Nc3cc(C(F)(F)F)ccc3N3CCOCC3)c2)cs1 (stereo not drawn) [TCMDC-125304],-35%
6,CN(C)CCOc1ccc(N2CCN(CCCCNC(=O)c3ccc(NC(=O)c4ccc(Cl)cc4)cc3)CC2)cc1 [TCMDC-138289],85.59%
7,O=C(c1cccc(-c2noc(C(F)(F)F)n2)c1)N1CCN(C(=O)c2ccc3cc[nH]c3c2)CC1 [TCMDC-132422],0.1652%
8,COc1ccc2nccc([C@@H](O)CN3CCC(NS(=O)(=O)c4cc(Br)c(Br)s4)CC3)c2c1 [TCMDC-141306],29.28%
9,CC(C)(C)OC(=O)NCc1ccc(Nc2nnc(-c3ccc(OCC(=O)NC[C@@H]4CC[C@H]5C[C@@H]4C5(C)C)c([N+](=O)[O-])c3)o2)cc1 [TCMDC-135039],110.7%
10,CC1(C)CC2CC(C)(CN2C(=O)c2cc(C(C)(C)C)nn2Cc2ccccc2)C1 (stereo not drawn) [TCMDC-133777],-28.49%
11,C[C@@H](CC1CCCCC1)OC(=O)N(C)[C@H]1CCN(C#N)C1 [TCMDC-138501],35.73%
12,N=C(NCCCc1ccccc1)c1cccc(C(=N)NCCCc2ccccc2)n1 [TCMDC-137453],100.2%
13,CCCCc1ccc(C(=O)Nc2ccc3nc(N4CCN(C)CC4)cc(C)c3c2)cc1 [TCMDC-125570],-31.24%
14,Cn1nccc1C(=O)NCCNCc1cccc(-c2ccc(-c3nc4ccccc4[nH]3)cc2)c1.O=C(O)C(F)(F)F [TCMDC-133019],-30.97%
15,Clc1ccc(Nc2nc(Nc3ccc(Cl)c(Cl)c3)nc(Sc3nc4ccccc4[nH]3)n2)cc1Cl [TCMDC-124069],-24.51%
16,Cc1nc2ccccc2c(=O)n1NCc1ccc(Cl)c(Cl)c1 [TCMDC-131405],15.32%
17,Cn1c(NC2=NC3(c4ccccn4)N=C(Nc4nc5ccccc5n4C)NC3(c3ccccn3)N2)nc2ccccc21 (stereo not drawn) [TCMDC-139096],50.49%
18,CCN(CC)CCCN(C(=O)Nc1ccc(C#N)cc1)c1nc(-c2ccc(F)cc2)cs1 [TCMDC-136664],-0.5138%
19,COc1ccc(Oc2ccccc2CNCC2CCN(CC3CCCCC3)CC2)cc1 [TCMDC-141413],81.97%
20,CS(=O)(=O)CCNCc1ccc(-c2ccc3c(Nc4ccc(Cl)cc4F)ccnc3c2)o1 [TCMDC-138445],0.4033%
21,c1ccc(Oc2ccc(Nc3ccnc4cc(-c5csc(CN6CCCCC6)n5)ccc34)cc2)nc1 [TCMDC-138428],-35.56%
22,CCOC(=O)C1=C(C)NC2=C(C(=O)CC(C)(C)C2)C1c1ccc(Br)cc1 (stereo not drawn) [TCMDC-124142],9.854%
23,CC1(C)CCCN(C(=O)c2cccc(-n3nc(-c4ccc(Cl)cc4)cc3N)c2)C1 [TCMDC-134042],-38.1%

row,SMILES,% Inhibition
1,CC(C)(C)c1ccc(NC(=O)c2ccc(CN3CCCN(Cc4ccc(F)cc4)CC3)cc2)cc1 [TCMDC-136435],-15.47%
2,O=C(NC1CCN(CC2(c3ccc(Cl)cc3)CCCCC2)CC1)c1ccn[nH]1 [TCMDC-124828],65.33%
3,N#Cc1ccc(N2CCN(Cc3cccc(-c4ccc(-c5nc6cc(C(F)(F)F)ccc6[nH]5)cc4)c3)CC2)nc1.O=C(O)C(F)(F)F [TCMDC-133112],-19.5%
4,C=CCc1ccc(C[C@H](NC(=O)OC(C)(C)C)C(=O)OC)cc1 [TCMDC-138140],103.3%
5,CCOC(=O)c1ccc2nc(-c3ccc(C(=O)NC4CCN(Cc5ccccc5)CC4)s3)[nH]c2c1 [TCMDC-140575],-23.22%
6,O=C(Nc1cn(-c2ccc(OCc3cccc(F)c3)c(Cl)c2)c2ncncc12)c1ccncc1 [TCMDC-135377],-11.19%
7,O=C(C=Cc1ccc(Cl)c(Cl)c1)NCCCCCN1CCC(CCNC(=O)C(c2ccccc2)c2ccccc2)CC1 [TCMDC-139570],77.62%
8,NC1=NC(c2ccccc2)(c2ccccc2)C(=O)N1Cc1ccc(-c2cccnc2)cc1 [TCMDC-136999],-17.43%
9,OC(CNc1ccnc(Nc2ccc(Cl)cc2)n1)c1ccccc1C(F)(F)F (stereo not drawn) [TCMDC-136579],19.1%
10,COc1ccc(CNC2CCN(C)CC2)cc1-c1ccc(S(=O)(=O)NCc2ccccc2)c(C)c1 [TCMDC-132480],85.24%
11,COc1ccccc1CN1CCC(CNC(=O)c2cc(-c3cccc(C(F)(F)F)c3)cs2)C1.O=C(O)C(F)(F)F (stereo not drawn) [TCMDC-134450],-43.84%
12,Cc1cc(F)ccc1-c1nc(NCCCNCCc2ccccc2)nc2c1ccc(=O)n2-c1c(F)cccc1F [TCMDC-141804],83.84%
13,CCn1cc(CN2CCCC(C(=O)Nc3ccc(-c4nc5ccccc5[nH]4)cc3)C2)cn1 (stereo not drawn) [TCMDC-124674],-65.71%
14,COc1cc(CCNc2nc(NCc3cccc4ccccc34)nc(N3CCC(N)CC3)n2)ccc1O [TCMDC-133444],-7.002%
15,O=C(N[C@H]1CCN(Cc2ccc(OCCCN3CCCCC3)cc2)C1)c1cc(Cl)cc(Cl)c1 [TCMDC-141774],21.94%
16,CN1CCCN(Cc2cccc(-c3ccc(NS(=O)(=O)c4cccc5cccnc45)cc3)c2)CC1 [TCMDC-136481],100.2%
17,COC(=O)C(C)(C)c1ccc(CC(C)NCC(O)c2cccc(C(F)(F)F)c2)cc1 (stereo not drawn) [TCMDC-131482],7.113%
18,c1ccc(Oc2cccc(Nc3ccnc4ccccc34)c2)cc1 [TCMDC-137251],14.27%
19,COc1ccc(-c2cnc3[nH]cc(-c4ccc(C(=O)O)c(C)c4)c3c2)cn1 [TCMDC-136360],34.92%
20,CC[C@H]1CN2CC[C@@H]1C[C@H]2[C@H](O)c1cc(N2CCC(C(N)=O)CC2)nc2ccc(OC)cc12 [TCMDC-141441],-22.84%
21,Cc1nc2nc(N)nc(N)c2c(C)c1Cc1cccc(C(N)=O)c1 [TCMDC-137643],17.6%
22,CCNc1cc(C(=O)N[C@@H](Cc2ccccc2)[C@H](O)CNC2(CCC(C)C)CC2)cc(N2CCCCS2(=O)=O)c1 [TCMDC-135245],4.245%
